# Source: PubChem BioAssay (National Center for Advancing Translational Sciences (NCATS))
# HT1080 IDH1KD tx – HT-1080 IDH1 knockdown cell toxicity (counter line); HT-1080 IDH1 knockdown viability, ATP luminescence, 48 h; Potency, µM (doses to about 46.1 µM), without a hit: top-dose activity, negative = toxicity, actives largely listed as cytotoxic; 360,000 compounds, 2% hits;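 also: 0% = DMSO wells and -100% = cell-free medium wells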
#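 Knockdown cells (IDH1KD HT-1080) received compounds 2 h after plating at 750 cells/well and were kept 48 h at 37 °C in 5% FBS RPMI. A CellTiter-Glo luminescence read gave % activity for curve fitting.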
# HT1080NT lethal – kills 2HG-producing HT-1080-NT fibrosarcoma cells; HT-1080-NT fibrosarcoma viability, CellTiter-Glo ATP luminescence, 48 h; Potency, µM (series often up to 46.1 µM), inactives show at the highest dose activity, negative = less viability, actives largely listed as cytotoxic; 360,000 compounds, 1.6% hits;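 also: NT is the 2HG producing partner of a matched IDH1 knockdown line; 0% = DMSO-treated cells and -100% = media-only wells without cells; nearly all actives have a fitted effect of over 55% in size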
#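 HT-1080-NT fibrosarcoma cells (2HG-overproducing), 750 cells/well in RPMI with 5% FBS, dosed after 2 h and incubated 48 h at 37C. CellTiter-Glo luminescence normalized to DMSO and no-cell wells; concentration-response curves fitted and classed.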
# KB-3-1 tox – KB-3-1 parental cell cytotoxicity | AID 1347075 | KB-3-1 viability, CellTiter-Glo ATP luminescence, 72 h | Potency, µM (titrated, usually from 46.1 µM), hits mostly cytotoxic | 400,000 compounds, 1.4% hits; also: nearly all actives have a fitted effect of over 60% in size
#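 KB-3-1 parental drug-naive adenocarcinoma cells in DMEM/10% FBS, incubated 72 h at 37 C with pin-transferred compounds across a concentration series. Viability by CellTiter-Glo luminescence; concentration-response curves fitted after normalization.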
# TDP1 cell noCPT – qHTS for Inhibitors of human tyrosyl-DNA phosphodiesterase 1 (TDP1): qHTS in cells in absence of CPT; DT40 Tdp1-/- hTDP1 cells, no CPT, ATP luminescence, 48 h; Potency, µM (top dose mostly 46.2 µM), for the others: top-dose activity change, negative = growth inhibition, actives largely listed as inhibitors; 420,000 compounds, 15% hits; AID 686978, 2013; also: nearly all actives have a fitted effect of over 55% in size
#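 Growth kinetics read by CellTiter-Glo luminescence after ≥48 hr at 37 °C. Cells: DT40 Tdp1-/- stably carrying human TDP1, 400 per well, compound exposure in the absence of CPT (DMSO vehicle).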
# DT40 TDP1 CPT – growth inhibition of DT40 Tdp1-/-;hTDP1 cells with camptothecin (screen for TDP1 inhibitors); chicken DT40 Tdp1-/-;hTDP1 cells + 20 nM CPT, ATP luminescence, 48 h; Potency, µM (titrated, usually from 46.2 µM), for inactives: top-dose activity change, negative = growth inhibition, actives largely listed as inhibitors; 420,000 compounds, 12% hits; AID 686979; also: nearly all actives have a fitted effect of over 55% in size
#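 Cell growth measured by CellTiter-Glo luminescence after a minimum 48 h, 37 C compound exposure with 20 nM CPT in Tdp1-knockout DT40 cells stably expressing hTDP1, seeded 400/well; qHTS titration format.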
# KB-V1 cytotox – KB-V1 MDR subline cytotoxicity; Potency, µM (doses to about 46.1 µM), usual class: cytotoxic; KB-V1 MDR cells viability, CellTiter-Glo, 72 h; 400,000 compounds, 3.4% hits; also: nearly all actives have a fitted effect of over 60% in size
#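 KB-V1 cells (P-gp-expressing MDR subline of KB-3-1) in phenol-red-free DMEM with 10% FBS were exposed to library compounds over a concentration series for 72 h at 37 degrees C. Viability read by CellTiter-Glo luminescence; concentration-effect curves fitted after normalization.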
# * = called active by the depositor; i = inactive; ? = inconclusive; · = not tested or not shown; [ ] = remark or other dose. Only some compounds are listed: those with a hit (about 19% of all), similar ones and a draw of the others. Calls follow the shape of the dose curve; as a rule, active = well fitted curve in the direction sought with a large enough effect; inconclusive = small, poorly fitted or top-dose-only effect, or another doubt; inactive = no such curve, though single readings can be large; an effect the other way counts as inactive or inconclusive. Unless noted, % is scaled to controls: 0 for no effect and ±100 for the full control effect; potency is read from the fitted curve at half-maximal effect.
SMILES,HT1080 IDH1KD tx,HT1080NT lethal,KB-3-1 tox,TDP1 cell noCPT,DT40 TDP1 CPT,KB-V1 cytotox
CC1(C)OC2OC3C(CNCCO)OC(c4ccccc4)OC3C2O1 (stereo not drawn),12%,14%,i,3%,-11%,i
Cn1c(=O)c(C(=O)NNC(=O)c2ccccc2Br)c(O)c2ccccc21,-21%,-24%,?,?,?,?
O=S(=O)(Nc1ccc(Cc2ccncc2)cc1)c1ccc(Cl)s1,-10%,-3%,i,?,-5%,i
COc1cccc(CN2C(=O)C3(SCC(=O)N3c3ccc(C(C)C)cc3)c3ccccc32)c1 (stereo not drawn),·,·,?,·,·,18µM*
COC(=O)C1CCCN1S(=O)(=O)c1ccc2ccccc2c1 (stereo not drawn),-11%,-3%,i,21µM*,?,i
O=C1c2ccccc2C(=O)N1c1ccc(O)cc1,·,·,i,1%,-2%,i
Cc1ccc(S(=O)(=O)Nc2ccc3c(c2)C(=O)N([C@H](C)CO)C[C@H](C)[C@@H](CN(C)C(=O)NC2CCCCC2)OCCCC[C@@H](C)O3)cc1,-22%,-10%,i,13µM*,21µM*,i
CN1OC[C@@H]2CN(Cc3cc(Cl)cc(Cl)c3)[C@H](c3cccc(Oc4ccccc4)c3)C[C@@H]21,0%,-2%,i,?,?,i
Cc1oc(C)c2c(=O)cc(-c3ccc4c(c3)OCO4)cc(OC(=O)c3cccc(Br)c3)c12,·,·,i,?,?,i
CC(C)NC(=O)N(C)C[C@H]1Oc2ncc(Br)cc2C(=O)N([C@H](C)CO)C[C@@H]1C,11%,9%,i,-10%,-3%,i
C/C(=N\NC(N)=O)c1ccc(Cl)cc1,0%,-2%,?,-1%,-1%,12µM*
COc1ccc(-c2cc(C(F)(F)F)nc(S(C)(=O)=O)n2)cc1,?,18µM*,?,3.3µM*,2.6µM*,?
CCc1ccccc1NC(=O)Cn1c(=O)n(-c2ccc(C)c(C)c2)c(=O)c2oc3ccccc3c21,·,·,·,?,15µM*,·
Cc1ccccc1C(=O)N1CCC(C(=O)Nc2nc3ccc(F)cc3s2)CC1,-13%,-4%,i,?,?,?
CCOC(=O)c1c(NC(=O)CSc2nc3c(c(=O)n(C)c(=O)n3C)n2C(C)C)sc(C)c1C,-4%,5%,i,-3%,1%,i
COC(=O)C1=CN(c2ccc(OC)cc2)C(N)=C(C#N)C1c1ccc(OC)cc1 (stereo not drawn),-15%,-17%,i,?,10µM*,i
Cc1ccccc1NC(=O)CCCCC(=O)Nc1ccccc1C,10%,-3%,i,-7%,-1%,i
O=C(c1ccc(CN2CCc3ccccc3C2)cc1)N1CCCCC1,-7%,-11%,i,?,-28%,i
Cc1cccc(Oc2cc(N)cc([N+](=O)[O-])c2)c1,11%,3%,i,-27%,?,i
COc1ccc(N2CCN(c3cc(C(=O)Nc4cc(OC)c(OC)c(OC)c4)ncn3)CC2)cc1OC,?,?,?,18µM*,15µM*,?
CC(C)C[C@H]1CNC(=O)C(=O)N1C[C@H]1CCCN1C[C@H](CC(C)C)N1C[C@H](CC(C)C)N(CCc2ccccc2)C(=O)C1=O,-12%,-3%,?,?,?,i
CCCCCCCCN1[C@@H](CC(=O)OC)c2cc(F)ccc2S1(=O)=O,-3%,7%,i,13µM*,?,?
CC(C)[C@H](NC(=O)OC(C)(C)C)c1nnc(S(=O)(=O)Cc2c(F)cccc2Cl)o1,4µM*,6.3µM*,i,1.6µM*,1.2µM*,?
O=C(COC(=O)CNC(=O)C1CCCCC1)NC1CC1,·,·,?,-15%,-7%,i
Cn1c(=O)c2c(nc(N3CCOCC3)n2Cc2ccccc2)n(C)c1=O,·,·,i,26µM*,?,i
SMILES,HT1080 IDH1KD tx,HT1080NT lethal,KB-3-1 tox,TDP1 cell noCPT,DT40 TDP1 CPT,KB-V1 cytotox
COC(=O)c1ccc(OCC(O)Cn2nnc3ccccc32)cc1 (stereo not drawn),-3%,-3%,i,?,-8%,23µM*
COc1ccc(CNC(=O)c2cccc3c(-c4cnn(C)c4)coc23)cc1OC,?,23µM*,i,?,?,i
CCOc1ccc(N=Nc2c(=O)[nH]n3c(=O)cc(C)[nH]c23)cc1,?,?,23µM*,?,21µM*,?
CCn1c(SCC(=O)N2CCN(c3ccccc3)CC2)nnc1-c1c[nH]c2ccccc12,-5%,-1%,?,?,21µM*,i
Cc1ccc(S(=O)(=O)CCC(=O)Nc2nc3c(s2)CCCC3)cc1,-18%,-29%,?,29µM*,?,i
Cc1ccc(C(=O)NC(=S)NNC(=O)c2cccc([N+](=O)[O-])c2)cc1,7%,-1%,i,?,?,i
CCOC(=O)c1sc2ncnc(N3CCN(C(=O)OCC)CC3)c2c1C,-5%,-3%,i,?,15µM*,i
CCOC(=O)CC(NC(=O)Cn1nnc(-c2ccc(C(F)(F)F)cc2)n1)c1ccc(C)cc1 (stereo not drawn),·,·,i,·,·,?
COc1ccc(C(=O)NC(C)C2CC3CCC2C3)c(OC)c1 (stereo not drawn),0%,8%,i,21µM*,23µM*,i
CCOc1ccc(CNC(=O)c2cnc3c(C)cccn3c2=O)cc1,·,·,i,-16%,1%,i
O=C(Cn1cnc2sc(-c3ccccc3)cc2c1=O)NCc1ccccc1,6.3µM*,7.9µM*,7.3µM*,5.2µM*,3.7µM*,i
O=C(NCc1ccccc1)C(=O)NCC(c1cccs1)S(=O)(=O)c1cccs1 (stereo not drawn),·,·,i,-26%,-26%,i
